Consider 46 compounds from ChEMBL document CHEMBL3988442, “University of Dundee, Small-Polar-MMV Screening Library” (2021).

The test system of the experiment is Trypanosoma brucei. The experiment can be described thus: Trypanosoma brucei 72 hour study. More on the design: scale not given: in the data most compounds retested in dose-response had high values. The experiment is classed as functional, organism-based.

Screen size: about 66,000 compounds; about 960 (1.5%) showed an effect of 50% or more. The sample holds strong results, similar compounds and a random draw of the others, so the mix is not that of the screen.

As for `O=C(Cc1ccccc1F)N1CCCCC1c1ccn2ccnc2n1` (stereo unspecified), the “Percent Effect” value (30.3 µM, […]) is recorded as -17.08%. Consider `CC(=O)Nc1cc(CCC2CCN(C(=O)c3ccccn3)CC2)ccn1`, for which, for the setting “30.3 µM, […]”, the “Percent Effect” value is -19.84%. In the case of `COc1cc(C(=O)N(Cc2ccco2)C2CC2)cc(OC)c1OC`, for the setting “30 µM, 30.03 µM”, the “Percent Effect” value is -6.757%. As to `O=C(Cc1cccc(F)c1)N1C[C@H]2CN(Cc3ccccn3)C[C@H]2C1.O=C(O)C(F)(F)F`, the “Percent Effect” value (30.3 µM, […]) was -6.988%. `CCc1nc2ccccc2c(=O)n1CC1(O)CCN(C(=O)C2CC2)CC1.Cl`: for the setting “30.3 µM, […]”, the “Percent Effect” value turned out to be 5.264%. Take `CNc1cc(C)nc(N2C[C@H](NC(=O)C3CCOCC3)[C@@H](C3CC3)C2)n1`: the “Percent Effect” value (30 µM, 30.03 µM) is -23.63%. With `O=C(Cn1ccc2ccccc21)Nc1cc(N2CCOCC2)ncn1`, the “Percent Effect” value (30.3 µM, […]) is reported as -10.05%.

With `Cc1ccc(CN2CCC3(CC2)CC(c2cccnc2)C(=O)N3C)o1.O=C(O)C(F)(F)F.O=C(O)C(F)(F)F` (stereo unspecified), the “Percent Effect” value (30.3 µM, […]) is reported as -49.66%. `Cc1ccc(C)c(NC(=O)N2C[C@H](N(C)C)C[C@H]2CO)c1`: the “Percent Effect” value (30 µM, 30.03 µM) is listed as -61.25%.

Turning to `Cl.c1ccc(-c2ccc(C3CNCCO3)nc2)cc1` (stereo unspecified), under “30 µM, 30.03 µM”, the “Percent Effect” value was -8.657%. `CCn1cnnc1CN(C)Cc1nc(-c2cc(OC)ccc2F)oc1C`: the “Percent Effect” value (30 µM, 30.03 µM) is recorded as -24.61%.

In the case of `CCc1cc(CN2CCCCC2c2ccc(F)cc2)on1` (stereo unspecified), the “Percent Effect” value (30.3 µM, […]) is recorded as -64.98%.

As to `OC1(CN2CCC(Oc3cccc(C(F)(F)F)c3)CC2)CNCCOC1` (stereo unspecified), the “Percent Effect” value (30 µM, 30.03 µM) is on record as -13.41%. `CCNC(=O)NCCc1csc(N2CCCC2)n1`: the “Percent Effect” value (30 µM, 30.03 µM) is -10.34%. Still for that read-out and setting: next, `CCc1c(C)nc(-n2nc(C3CC3)cc2NC(C)=O)[nH]c1=O`: -1.646%. Regarding `FC(F)(F)c1ccccc1CCC1CCCN(Cc2cscn2)C1` (stereo unspecified), the “Percent Effect” value (30.3 µM, […]) is 51.05%. Same read-out and setting: for `c1cnc(N2CCC3(CCCN(CC4CCCCC4)C3)C2)cn1` (stereo unspecified) the value was -7.519%. In the case of `O=C(Nc1ccccn1)c1csc(NC2CCCC2)n1`, under “30 µM, 30.03 µM”, the “Percent Effect” value worked out at 1.318%. Regarding `Nc1ccc(C(=O)N2CCC(Oc3cccc(C(F)(F)F)c3)CC2)cn1`, the “Percent Effect” value (30.3 µM, […]) turned out to be 54.87%.

As to `Cc1cc(C)c(CNC(=O)NCc2ccc(F)cc2)c(=O)[nH]1`, the “Percent Effect” value (30.3 µM, […]) is -10.32%. `CC1c2ncc(Cn3cccn3)n2CCN1Cc1ccc(F)cc1.O=C(O)C(F)(F)F` (stereo unspecified): where the note is “30.3 µM, […]”, the “Percent Effect” value came out at 6.386%. The same measure, in the same setting: next, `C[C@@H]1CN(Cc2cccnc2)C[C@]12CCN(CCN1CCCC1)C2=O.O=C(O)C(F)(F)F.O=C(O)C(F)(F)F.O=C(O)C(F)(F)F`: -30.87%.

Consider `COCCNC(=O)[C@H]1C[C@@H]2CCN(c3nncs3)C[C@H]2O1.O=C(O)C(F)(F)F`, for which the “Percent Effect” value (30 µM, 30.03 µM) worked out at 50.75%. With `Nc1ncc(-c2ccc(C(F)(F)F)cc2)c(C2CCCNC2)n1` (stereo unspecified), the “Percent Effect” value (30.3 µM, […]) came out at 90.9%. Turning to `CN(Cc1ccco1)C[C@H]1OC[C@@H]2CN(c3ncc(F)cn3)CC[C@@H]21.O=C(O)C(F)(F)F.O=C(O)C(F)(F)F`, the “Percent Effect” value (30.3 µM, […]) is -14.08%. As to `CS(=O)(=O)NCc1cnc2n1CCN(Cc1cccnc1)CC2.O=C(O)C(F)(F)F.O=C(O)C(F)(F)F`, the “Percent Effect” value (30 µM, 30.03 µM) is -10.23%. In the case of `Cc1cc(N(C)C)cc(C2CCN(S(=O)(=O)c3cccnc3)C2)n1` (stereo unspecified), the “Percent Effect” value (30.3 µM, […]) turned out to be -0.05808%. On the same count and under the same terms, for `Fc1cccc(N2CCCC3(CN(Cc4ccco4)CCO3)C2)c1.O=C(O)C(F)(F)F.O=C(O)C(F)(F)F` (stereo unspecified) the value was 99.09%; for `Cl.Fc1cccc(F)c1Cn1c(C2CCNCC2)cc2cccnc21`, 90.9%; for `Cc1ccc(-c2nc(CN3C[C@@H](C)NC[C@@H]3C)c(C)o2)s1`, 11.25%. `NC(=O)CNC(=O)c1ccc(CNCc2ccc(F)cc2F)cc1`: the “Percent Effect” value (30 µM, 30.03 µM) is -29.88%. As to `CN(c1ncc(C(=O)NCc2ccccc2)c(N)n1)C1CCCCC1`, the “Percent Effect” value (30.3 µM, […]) is 91.96%. The same measure, in the same setting: for `CC1(C)CC(N(Cc2cccnc2)Cc2cccnc2)CC(C)(C)N1.O=C(O)CC(O)(CC(=O)O)C(=O)O` the value was 13.11%. As to `Cn1cc(C(=O)N2C[C@H]3C[C@H](Oc4ccccc4)C[C@H]3C2)cn1`, the “Percent Effect” value (30.3 µM, […]) is on record as 8.793%. Still for that read-out and setting: next, `Cc1nc(CNC(=O)Nc2ccc3c(ccn3CCN(C)C)c2)no1`: -6.711%. On to `O=C(c1cc(-c2ccn(CC3CC3)n2)n2ccccc12)N1CCOCC1`, for which the “Percent Effect” value (30.3 µM, […]) is 100.3%. Take `Cc1ccsc1C(=O)NCc1ccnc(C2CCCOC2)n1` (stereo unspecified): for the setting “30.3 µM, […]”, the “Percent Effect” value is reported as 54.51%. Same read-out and setting: for `O=C(O)C(F)(F)F.O=C([C@@H]1C[C@@H]2CCN(C3CCOCC3)C[C@@H]2O1)N1CCCC1` the value was -37.65%.

Consider `CCN1CCC2(CC1)CC(NCc1ccncc1)c1ccccc1O2.O=C(O)C(F)(F)F.O=C(O)C(F)(F)F.O=C(O)C(F)(F)F` (stereo unspecified), for which the “Percent Effect” value (30 µM, 30.03 µM) is listed as 1.43%. Consider `O=C(CN1CCC(c2ccnn2CCO)CC1)NCc1ccco1`, for which the “Percent Effect” value (10 µM) is listed as -47.08%. Take `O=C(O)C(F)(F)F.O=C(c1ccno1)N1CC[C@@H]2O[C@H](COCCN3CCCC3)CC[C@@H]21`: the “Percent Effect” value (30 µM, 30.03 µM) is reported as 39.45%. For `CCCN(Cc1ccccn1)Cc1ccccc1OC`, where the note is “30.3 µM, […]”, the “Percent Effect” value was -7.297%. Still for that read-out and setting: next, `CCCN(Cc1cnc2ccccc2n1)Cc1ccccc1OC`: 99.59%. Take `CCCN(Cc1nc2ccccc2[nH]1)Cc1ccccc1OC`: the “Percent Effect” value (30.3 µM, […]) is 15.38%. Regarding `Cc1cccc(CN2CCn3cc(Cn4cccn4)nc3C2)n1.O=C(O)C(F)(F)F.O=C(O)C(F)(F)F.O=C(O)C(F)(F)F`, the “Percent Effect” value (30 µM, 30.03 µM) was -12.32%.

Regarding `O=C(O)C(F)(F)F.O=C(c1cnccn1)N1CCOC2(CCCN(c3ncccc3F)C2)C1` (stereo unspecified), for the setting “30.3 µM, […]”, the “Percent Effect” value is reported as -33.25%.
